Laboratory results: the supplement of paper PMC6658780
Counter-ions that a name gives are not always drawn. ± gives the standard deviation of the averaged measurements.

How the values were obtained:
[1] = tested on: Klebsiella pneumoniae KPC-119; experiment: percent growth inhibition of drug alone vs DMSO control; higher = more growth inhibition; conditions: antibiotic (0.125x MIC): none (0.1% DMSO)
[2] = tested on: Klebsiella pneumoniae KPC-119; experiment: percent growth inhibition of drug + antibiotic vs DMSO control; higher = more growth inhibition
[3] = tested on: Klebsiella pneumoniae NCTC-13439; experiment: percent growth inhibition of drug alone vs DMSO control; higher = more growth inhibition; conditions: antibiotic (0.125x MIC): none (0.1% DMSO)
[4] = tested on: Klebsiella pneumoniae NCTC-13439; experiment: percent growth inhibition of drug + antibiotic vs DMSO control; higher = more growth inhibition; conditions: antibiotic (0.125x MIC): tigecycline; 7 µM
[5] = antibiotic (0.125x MIC): colistin, 20 µM
[6] = antibiotic (0.125x MIC): colistin, 7 µM

With `C=CCN1CC[C@]23c4c5ccc(O)c4O[C@H]2C(=O)CC[C@@]3(O)[C@H]1C5` [Naloxone hydrochloride] as the molecule, how does the “percent growth inhibition of drug alone” value ([1]; 7 µM) read?
The value was -0.923 ± 1.2%.

And the “percent growth inhibition of drug alone” value ([1]; 20 µM)?
Its value is 0.247 ± 1.1%.

And the percent growth inhibition [2, 5]?
Its percent growth inhibition is -10.2 ± 2.5%.

What does the source list for `C[N+]1([O-])[C@@H]2C[C@@H](OC(=O)[C@H](CO)c3ccccc3)C[C@H]1[C@@H]1O[C@@H]12` (stereo partly drawn) [Scopolamin-N-oxide hydrobromide]?
percent growth inhibition of drug alone ([1]; 7 µM): -1.08 ± 2.3%; percent growth inhibition of drug alone ([1]; 20 µM): -2.41 ± 3.1%; percent growth inhibition [2, 5]: 7.85 ± 0.11%

Which “percent growth inhibition of drug alone” value ([1]; 7 µM) does the source give for `C[C@]12CC[C@H](O)C[C@@H]1CC[C@@H]1[C@@H]2CC[C@]2(C)C(=O)CC[C@@H]12` [Epiandrosterone] here?
The value was 0.561 ± 2%.

What about the “percent growth inhibition of drug alone” value ([1]; 20 µM) of the same molecule?
Its value is -1.04 ± 0.09%.

And the percent growth inhibition [2, 6]?
Its percent growth inhibition is -6.74 ± 2.2%.

What does the source list for `O=C([O-])c1ccccc1-c1c2cc(Br)c(=O)cc-2oc2[c]([Hg+])c([O-])c(Br)cc12.[Na+].[Na+].[OH-]` [Merbromin]?
percent growth inhibition of drug alone ([1]; 7 µM): 1.39 ± 0.87%; percent growth inhibition of drug alone ([1]; 20 µM): 7.86 ± 1.4%; percent growth inhibition of drug alone ([3]; 7 µM): -0.236 ± 1.4%; percent growth inhibition of drug alone ([3]; 20 µM): 15.7 ± 0.91%; percent growth inhibition ([2]; antibiotic (0.125x MIC): gentamicin, 7 µM): 2.44 ± 4%; percent growth inhibition ([2]; antibiotic (0.125x MIC): meropenem, 20 µM): 99.619 ± 0.036%; percent growth inhibition [4]: -5.98 ± 14%

Which “percent growth inhibition of drug alone” value ([1]; 7 µM) does the source give for `CCn1cc(C(=O)O)c(=O)c2cc3c(cc21)OCO3` [Oxolinic acid] here?
The value was 6.34 ± 3%.

And the “percent growth inhibition of drug alone” value ([1]; 20 µM)?
The value was 16.3 ± 9.5%.

And the percent growth inhibition [2, 6]?
The percent growth inhibition was 37.9 ± 7.2%.

And the percent growth inhibition [2, 5]?
Its percent growth inhibition is 100.2 ± 0.18%.

`C#CCN(C)[C@H](C)Cc1ccccc1` [Selegiline hydrochloride] was tested. Which “percent growth inhibition of drug alone” value ([1]; 7 µM) did it give?
Its value is -1.33 ± 2.5%.

What about the “percent growth inhibition of drug alone” value ([1]; 20 µM) of the same molecule?
Its value is 0.878 ± 0.49%.

And the percent growth inhibition [2, 5]?
The percent growth inhibition was 4.23 ± 6.9%.
